Measurements from PubChem BioAssay (NCI).
This is part of a sample that, as a whole, favours compounds with a hit. Of some 83,000 tested, about 20% had one in any assay.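 Activity criterion: percent growth below 10, measured after cells in 96-well plates were exposed to a single compound concentration for 48 hours.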 Calls of active or inactive are those of the source.

Assays:
Test in all cases: NCI-60 one-dose screen, 48 h (100 = growth as untreated, 0 = no growth, -100 = all killed)
Conditions in all cases: 10 µM unless noted
DU-145 prostate = system: DU-145 prostate
K-562 leukemia = system: K-562 leukemia
MALME-3M melanoma = system: MALME-3M melanoma
MDA-MB-231 breast = system: MDA-MB-231 breast
RXF 393 renal = system: RXF 393 renal
SF-268 CNS = system: SF-268 CNS
SF-295 CNS = system: SF-295 CNS
SF-539 CNS = system: SF-539 CNS
UACC-257 melanoma = system: UACC-257 melanoma
M14 melanoma = system: M14 melanoma
HCT-15 colon = system: HCT-15 colon
HT29 colon = system: HT29 colon
SNB-75 CNS = system: SNB-75 CNS
SNB-19 CNS = system: SNB-19 CNS
U251 CNS = system: U251 CNS
PC-3 prostate = system: PC-3 prostate
SK-MEL-5 melanoma = system: SK-MEL-5 melanoma
UACC-62 melanoma = system: UACC-62 melanoma
LOX IMVI melanoma = system: LOX IMVI melanoma
SK-MEL-28 melanoma = system: SK-MEL-28 melanoma

Measured: growth

COc1ccc(Cn2cc3c(c2)-c2oncc2CC3)cc1
inactive: DU-145 prostate 176% | K-562 leukemia 20.6% | MALME-3M melanoma 83.2% | MDA-MB-231 breast 70.5% | RXF 393 renal 75.8% | SF-268 CNS 136% | SF-295 CNS 58.6% | SF-539 CNS 48% | UACC-257 melanoma 85.9% | M14 melanoma 29.2% | HCT-15 colon 54.8% | SNB-75 CNS 50.6% | SNB-19 CNS 71.8% | U251 CNS 42.8% | PC-3 prostate 82.3% | SK-MEL-5 melanoma 49.7% | UACC-62 melanoma 38.6% | LOX IMVI melanoma 59% | SK-MEL-28 melanoma 69.9%
active: HT29 colon 9.48%

COc1ccc(C2=C/C(=C\c3ccccc3O)C(=O)N2Cc2ccccc2)cc1
inactive: DU-145 prostate 96.2% | K-562 leukemia 51.1% | MALME-3M melanoma 63.4% | MDA-MB-231 breast 93.7% | RXF 393 renal 76.2% | SF-268 CNS 86.5% | SF-295 CNS 94% | SF-539 CNS 101% | UACC-257 melanoma 71.7% | M14 melanoma 50.5% | HCT-15 colon 67.6% | HT29 colon 102% | SNB-75 CNS 92.3% | SNB-19 CNS 82.3% | U251 CNS 83.9% | PC-3 prostate 52.2% | SK-MEL-5 melanoma 66.2% | UACC-62 melanoma 63.9% | LOX IMVI melanoma 81% | SK-MEL-28 melanoma 79.9%

CC(C)c1nc(N(C)S(C)(=O)=O)nc(-c2ccc(F)cc2)c1/C=C/C(=O)C[C@@H](O)CC(=O)O
inactive: DU-145 prostate 102% | K-562 leukemia 90.9% | MALME-3M melanoma 109% | MDA-MB-231 breast 110% | RXF 393 renal 124% | SF-268 CNS 98.5% | SF-295 CNS 103% | SF-539 CNS 104% | UACC-257 melanoma 95.6% | M14 melanoma 102% | HCT-15 colon 108% | HT29 colon 85.6% | SNB-75 CNS 91.4% | SNB-19 CNS 105% | U251 CNS 105% | PC-3 prostate 97.6% | SK-MEL-5 melanoma 105% | UACC-62 melanoma 99.5% | LOX IMVI melanoma 101% | SK-MEL-28 melanoma 112%

O=C(c1ccc(F)cc1)C1CCN(CCn2c(=O)[nH]c3ccccc3c2=O)CC1
inactive: DU-145 prostate 108% | K-562 leukemia 100% | MALME-3M melanoma 89.3% | MDA-MB-231 breast 110% | RXF 393 renal 115% | SF-268 CNS 103% | SF-295 CNS 97.6% | SF-539 CNS 103% | UACC-257 melanoma 110% | M14 melanoma 104% | HCT-15 colon 105% | HT29 colon 98.4% | SNB-75 CNS 92.6% | SNB-19 CNS 110% | U251 CNS 101% | PC-3 prostate 87.4% | SK-MEL-5 melanoma 94.2% | UACC-62 melanoma 102% | LOX IMVI melanoma 98.7% | SK-MEL-28 melanoma 108%

O=c1ccc2c(ccc3ncccc32)o1
inactive: DU-145 prostate 117% | K-562 leukemia 113% | MALME-3M melanoma 121% | MDA-MB-231 breast 120% | RXF 393 renal 95% | SF-268 CNS 113% | SF-295 CNS 90.4% | SF-539 CNS 106% | UACC-257 melanoma 110% | M14 melanoma 128% | HCT-15 colon 108% | HT29 colon 99.9% | SNB-75 CNS 105% | SNB-19 CNS 118% | U251 CNS 109% | PC-3 prostate 94.3% | SK-MEL-5 melanoma 95% | UACC-62 melanoma 112% | LOX IMVI melanoma 102% | SK-MEL-28 melanoma 113%

Nc1nc(Nc2ccc([N+](=O)[O-])cc2O)nc(C(Cl)(Cl)Cl)n1
inactive: DU-145 prostate 97.3% | K-562 leukemia 28.7% | MALME-3M melanoma 84.9% | MDA-MB-231 breast 86.9% | RXF 393 renal 76.1% | SF-268 CNS 64.4% | SF-295 CNS 93.2% | SF-539 CNS 58% | UACC-257 melanoma 85.7% | M14 melanoma 74.6% | HCT-15 colon 53.3% | HT29 colon 106% | SNB-75 CNS 62.6% | SNB-19 CNS 80.2% | U251 CNS 73.3% | PC-3 prostate 91.6% | SK-MEL-5 melanoma 72.7% | UACC-62 melanoma 41.1% | LOX IMVI melanoma 44.8% | SK-MEL-28 melanoma 60%

COc1ccc(NC(=O)c2sc3nc(C)c(C(=O)c4ccccc4)cc3c2N)cc1
inactive: DU-145 prostate 116% | K-562 leukemia 94.2% | MALME-3M melanoma 102% | MDA-MB-231 breast 98.6% | RXF 393 renal 87.8% | SF-268 CNS 104% | SF-295 CNS 103% | SF-539 CNS 102% | UACC-257 melanoma 96.9% | M14 melanoma 106% | HCT-15 colon 95.2% | HT29 colon 89.8% | SNB-75 CNS 107% | SNB-19 CNS 90.8% | U251 CNS 100% | PC-3 prostate 97% | SK-MEL-5 melanoma 103% | UACC-62 melanoma 79.9% | LOX IMVI melanoma 108% | SK-MEL-28 melanoma 89.9%

Oc1ccc(C(c2ccc(O)cc2)c2ccc(Cl)cn2)cc1
active: RXF 393 renal -57% | SNB-75 CNS -32.5% | PC-3 prostate -32.2% | LOX IMVI melanoma -42.6%
inactive: DU-145 prostate 56.7% | K-562 leukemia 71.8% | MALME-3M melanoma 107% | MDA-MB-231 breast 77.1% | SF-268 CNS 92.4% | SF-295 CNS 30.9% | SF-539 CNS 83.4% | UACC-257 melanoma 95.5% | M14 melanoma 85.5% | HCT-15 colon 23.2% | HT29 colon 47.9% | SNB-19 CNS 71.9% | U251 CNS 97% | SK-MEL-5 melanoma 96.5% | UACC-62 melanoma 39.3% | SK-MEL-28 melanoma 112%

COc1ccc(/C(C)=C(\c2ccc(Cl)cc2)c2ccc(OCCCN(C)C)cc2)cc1
inactive: DU-145 prostate 90.4% | MALME-3M melanoma 64.5% | MDA-MB-231 breast 78.9% | RXF 393 renal 70.1% | SF-268 CNS 77.4% | SF-295 CNS 85.7% | SF-539 CNS 82.5% | UACC-257 melanoma 89.1% | M14 melanoma 36.8% | HCT-15 colon 20.4% | SNB-75 CNS 97.2% | SNB-19 CNS 73.8% | U251 CNS 41% | PC-3 prostate 68.2% | SK-MEL-5 melanoma 37.8% | UACC-62 melanoma 83.9% | LOX IMVI melanoma 22.1% | SK-MEL-28 melanoma 75.1%
active: K-562 leukemia 1.91% | HT29 colon 1.29%

CC1=NC(=S)NC(c2ccccc2)/C1=C1/CC(c2ccccc2O)NN1 (stereo not given)
inactive: DU-145 prostate 101% | K-562 leukemia 99.4% | MALME-3M melanoma 97.9% | MDA-MB-231 breast 94.8% | RXF 393 renal 103% | SF-268 CNS 93.3% | SF-295 CNS 100% | SF-539 CNS 93.4% | UACC-257 melanoma 107% | M14 melanoma 97.3% | HCT-15 colon 97.3% | HT29 colon 105% | SNB-75 CNS 80.7% | SNB-19 CNS 94.2% | U251 CNS 103% | PC-3 prostate 95% | SK-MEL-5 melanoma 102% | UACC-62 melanoma 97.8% | LOX IMVI melanoma 101% | SK-MEL-28 melanoma 104%

O=C1NC(=O)C(=Cc2cc(-c3ccc(Cl)cc3)n(-c3ccccc3)n2)C(=O)N1
inactive: DU-145 prostate 105% | K-562 leukemia 90.6% | MALME-3M melanoma 99.2% | MDA-MB-231 breast 99.8% | RXF 393 renal 86% | SF-268 CNS 105% | SF-295 CNS 93.8% | SF-539 CNS 96.5% | UACC-257 melanoma 101% | M14 melanoma 93.1% | HCT-15 colon 89.4% | HT29 colon 112% | SNB-75 CNS 92.4% | SNB-19 CNS 87.3% | U251 CNS 96.7% | PC-3 prostate 100% | SK-MEL-5 melanoma 96.6% | UACC-62 melanoma 90.5% | LOX IMVI melanoma 104% | SK-MEL-28 melanoma 98.5%

N#C/C(=C\c1cccc2cnccc12)N1N=NC2C=CC=CC21 (stereo not given)
inactive: K-562 leukemia 12.4% | MALME-3M melanoma 36% | SF-268 CNS 56.6% | SF-295 CNS 98.4% | SF-539 CNS 45.7% | UACC-257 melanoma 46.9% | M14 melanoma 32.6% | HCT-15 colon 13.5% | HT29 colon 12.7% | SNB-19 CNS 66% | U251 CNS 70.6% | PC-3 prostate 47.9% | SK-MEL-5 melanoma 46.4% | UACC-62 melanoma 37.1% | LOX IMVI melanoma 11.7% | SK-MEL-28 melanoma 43.8%
active: DU-145 prostate 8.33% | MDA-MB-231 breast 9.44% | RXF 393 renal -17.1% | SNB-75 CNS 7.27%

O=C1NCCS(=O)(=O)/C1=C\C=C\c1cccc(C(F)(F)F)c1
inactive: DU-145 prostate 29.4% | K-562 leukemia 17.3% | MALME-3M melanoma 29.9% | MDA-MB-231 breast 49.1% | RXF 393 renal 35.5% | SF-268 CNS 28.6% | SF-295 CNS 82.7% | SF-539 CNS 10.6% | UACC-257 melanoma 38.6% | HCT-15 colon 10.2% | HT29 colon 16.8% | SNB-75 CNS 71.2% | SNB-19 CNS 49.6% | U251 CNS 36% | PC-3 prostate 37.5% | SK-MEL-5 melanoma 34.5% | SK-MEL-28 melanoma 28.7%
active: M14 melanoma 7.1% | UACC-62 melanoma -15% | LOX IMVI melanoma -73.6%

CC(Cc1cccc2ccccc12)C(N)=O (stereo not given)
inactive: DU-145 prostate 110% | K-562 leukemia 104% | MALME-3M melanoma 111% | MDA-MB-231 breast 100% | RXF 393 renal 113% | SF-268 CNS 106% | SF-295 CNS 100% | SF-539 CNS 96.6% | UACC-257 melanoma 104% | M14 melanoma 108% | HCT-15 colon 101% | HT29 colon 101% | SNB-75 CNS 98.6% | SNB-19 CNS 104% | U251 CNS 105% | PC-3 prostate 93.8% | SK-MEL-5 melanoma 101% | UACC-62 melanoma 98.8% | LOX IMVI melanoma 101% | SK-MEL-28 melanoma 108%

COc1cccc(C2C3=C(COC3=O)N(CCO)c3cc4c(cc32)OCCO4)c1 (stereo not given)
active: DU-145 prostate -38.9% | K-562 leukemia 6.5% | MDA-MB-231 breast 8.33% | SF-295 CNS -5.81% | SF-539 CNS -23.1% | M14 melanoma -11.7% | HCT-15 colon 2.89% | HT29 colon -30.7% | SNB-75 CNS -14.1% | SNB-19 CNS 9.81% | U251 CNS 2.46% | SK-MEL-5 melanoma -12.1%
inactive: MALME-3M melanoma 69.6% | RXF 393 renal 11.2% | SF-268 CNS 23.8% | UACC-257 melanoma 53.6% | PC-3 prostate 20.3% | UACC-62 melanoma 24.8% | LOX IMVI melanoma 22.1% | SK-MEL-28 melanoma 38.7%
